Screens as filed in PubChem.
gsp antagonist = qHTS for Antagonists of gsp, the Etiologic Mutation Responsible for Fibrous Dysplasia/McCune-Albright Syndrome: qHTS | AID 624288, 2012 | 0.4% of 340,000 active | Potency, µM (doses to about 76.9 µM), for inactives: top-dose activity change, negative = inhibition, most hits filed as inhibitors | gsp-mutant cells, cAMP HTRF, 30 min; calls by dose curve; cell line not stated here;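 note: intracellular cAMP measured with PDE inhibitor Ro 20-1724 present during compound exposure; potency is the fitted concentration of half-maximal effect; % is set by controls: 0 for no effect and ±100 for the full control effect; nearly all actives have a fitted effect of over 65% in size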
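HTRF cAMP read-out (cAMP-d2 plus anti-cAMP antibody-K in lysis buffer, 30 min RT). Before lysis, cells are exposed to compounds with […] for 30 min at 37C in DPBS containing Ca/Mg, BSA and Tween 20.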
gsp ag = qHTS for Agonist of gsp, the Etiologic Mutation Responsible for Fibrous Dysplasia/McCune-Albright Syndrome: qHTS | gsp mutant cells, cAMP HTRF, 30 min | Potency, µM (doses to about 76.9 µM), for inactives: at the highest dose activation (cAMP increase), most hits filed as activators | 0.13% of 340,000 active; active = well fitted activation curve with a large enough effect; inconclusive = small, poorly fitted or top-dose-only effect, or another doubt; inactive = no such curve, though single readings can be large or run the other way; cell line not stated here;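 note: phosphodiesterase inhibitor Ro 20-1724 added with compounds to block cAMP breakdown; potency is the fitted concentration of half-maximal effect; nearly all actives have a fitted effect of over 60% in size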
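Cells stably selected in G418 were plated at 2000/well, grown 16-24 hr, then given compounds in DMSO with the PDE inhibitor […] (300 uM solution added) for 30 min at 37C; cAMP was read by HTRF.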
pAkt inh = HTS Assay for Inhibitors of Akt Phophorylation: Primary Screen | Neuro2A IGF-stimulated pAkt S473 HTRF, 20 min; hits give low values | activity change, % for hits at 50 µM | 0.32% of 360,000 active | AID 651550, 2012; in the data active = activity change below about -80%; inconclusive = mostly about -51% to -80%; note: % is set by controls: 0 for no effect and ±100 for the full control effect
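Single-point screen (50 µM final compound) in Neuro2A cells stimulated 20 min with 6 nM IGF at 37 deg C. After lysis, Ser473-phosphorylated Akt read by HTRF (ex 330 nm, em 615/665 nm) as the 665/615 ratio.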
RXFP1 antagonist = qHTS Assay for Antagonists of the Relaxin Receptor RXFP1. activity change, negative = inhibition, % at 57.5 µM. Relaxin receptor 1 (Homo sapiens), Q9HBX9. AID 1259400, 2018. 0.59% of 350,000 active. HEK293-RXFP1, relaxin-stimulated cAMP HTRF, 30 min; hits give low values;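 active = activity change of -60% or lower, but not beyond a set lower limit; inconclusive = change between -60% and -40%, or beyond the set limit; inactive = change above -40%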; note: % is set by controls: 0 for no effect and ±100 for the full control effect
TSHR antagonist = Antagonists of the Thyroid Stimulating Hormone Receptor: HTS campaign. TSHR-expressing cells, TSH-stimulated cAMP HTRF, 2 h; hits give low values. activity change, negative = inhibition, % at 11.5 µM. 0.2% of 330,000 active. AID 504810, 2011;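 active = activity change below a set negative limit, meaning inhibition stronger than a set level, cut at about -70% in these data; inconclusive = activity change between two set negative limits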; note: % is set by controls: 0 for no effect and ±100 for the full control effect
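Competitive HTRF cAMP read-out (cryptate anti-cAMP antibody, cAMP-d2; 30 min, room temperature) in freshly harvested TSHR cells. Compounds added before TSH at EC80 (4nM final), followed by 2 hours' incubation at 37 deg C.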
RXFP1 agonist = qHTS Assay for Agonists of the Relaxin Receptor RXFP1. AID 2676, 2010. Potency, µM (top dose mostly 57.5 µM), without a hit: at the highest dose activation, actives largely listed as activators. HEK293T-RXFP1 cAMP TR-FRET, 30 min; response scale: percent of porcine relaxin response, buffer zero. 0.3% of 370,000 active. Relaxin receptor 1 (Homo sapiens), Q9HBX9; active = well fitted activation curve with a large enough effect; inconclusive = small, poorly fitted or top-dose-only effect; note: potency is the fitted concentration of half-maximal effect; % is set by controls: 0 for no effect and ±100 for the full control effect; nearly all actives have a fitted effect of over 60% in size
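Agonist response is measured as cAMP accumulation in an RXFP1-transfected HEK293T line under PDE4 inhibition. Values are scaled between buffer-only and 29 nM porcine relaxin, and EC50s come from standard Hill equation fits.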
Active calls of the source: *; i = inactive; ? = inconclusive; . = no result shown; ! = not confirmed by another sample; [ ] = another dose, or the depositor's remark. Compounds with a hit are over-represented: about 1.3% of the library has one in this group of screens.

SMILES | gsp antagonist | gsp ag | pAkt inh | RXFP1 antagonist | TSHR antagonist | RXFP1 agonist
Cc1cc(OCC(C)C)ccc1/C(O)=C1/C(=O)C(=O)N(Cc2cccnc2)C1c1ccncc1 (stereo unspecified) | 14.1% | 5.62µM* | i | 23.1 | 18.5 | ?
O=C(CCS(=O)(=O)c1ccc(Br)cc1)NC1CCCC1 | 10.1% | 3.98µM* | i | 7.3 | 4.7 | 0.7%
CCOC(=O)CC(=O)CSc1ccc2nnc(-c3ccccc3)n2n1 | 7.4% | ? | i | 49.1 | 2.4 | ?
O=C(CNC(=O)N1CC(=O)Nc2ccccc21)Nc1ccc(Cl)cc1 | -10.1% | -55.2% | i | -60.9* | 3.1 | 0.9%
CCN(CC)c1ccc(/C=N/n2c(-c3ccccc3Br)n[nH]c2=S)cc1 | ? | -10.6%[15.4 µM] | i | -84.0* | -2.5 | 0.3%
COc1cc(/C=C(/C#N)C(=O)c2c(C)[nH]c3ccccc23)ccc1OCC#N | -0.6% | 2.7% | i | -16.2 | -4.1 | 0.2%
CN(C)S(=O)(=O)c1cccc(NC(=S)Nc2cccc3cnccc23)c1 | -12.5% | 19.4% | i | -71.4* | 9.6 | -4.7%
CC(=O)NS(=O)(=O)c1ccc(N=c2ssc3c2-c2cc(C)c(C)cc2NC3(C)C)cc1 | 14.1µM* | -16.9%[15.4 µM] | i | -19.8 | -16.7 | -0.2%
Cc1sc(NC(=O)CSc2nnc(-c3ccc(F)cc3)o2)c(C#N)c1C | ? | -1.5% | -108.5%* | -0.3 | -18.2 | 1.6%
CC(C)C(=O)N1CCN(c2ccc(NC(=O)COc3ccccc3[N+](=O)[O-])cc2)CC1 | 28.2µM* | 9.3% | i | -22.5 | -23.5 | 2.8%
CC(C)=CCC[C@H](C)C[C@@H]1CC2=C(C(=O)OC(C)(C)O2)[C@H](c2ccc(F)cc2)O1 | . | . | i | . | . | .
Cc1ccc(C)c(N2CCN(CCCNC(=O)Cn3c(-c4cccs4)cc4ccccc43)CC2)c1 | . | . | . | -38.6 | . | 3.5%
CCCCC(O)(c1ccc(F)cc1)C(CN1CCOCC1)c1ccc(Cl)cc1 (stereo unspecified) | -8.0% | -25.4% | i | -77.5* | 2.6 | 0.5%
Cc1nc(-c2ccc(C(=O)Nc3cccc(Br)c3)cc2)cs1 | ? | 0.2% | i | -11.5 | -32.2 | 3.5%
COc1ccc2nc(NC(=O)Cn3cnc4c(=O)n(C)c(=O)n(C)c43)sc2c1 | 0.2% | 0.4% | i | -1.1 | 7.8 | 2.5%
O=S(=O)(Nc1cccc(-c2ccc(N3CCCCCC3)nn2)c1)c1ccc(F)cc1 | ? | ? | i | -76.2*! | -83.1* | 2.1%
O=C(NN1CCOCC1)c1cccc(Cl)c1 | 5.7% | -8.6% | i | 7.2 | 15.0 | -1.0%
CCCCCCCCOC(=O)CCc1c(C)[nH]c(=S)[nH]c1=O | 6.1% | 14.1% | i | -70.1* | 18.9 | 5.2%
COc1cc(C2=NOC(C(=O)Nc3c(C)n(C)n(-c4ccccc4)c3=O)C2)cc(OC)c1OC (stereo unspecified) | -10.2% | ? | i | -0.1 | 7.0 | -2.7%
COC(=O)CSc1nnc(CSc2nc(C)cc(C)n2)n1Cc1ccco1 | 6.1% | 7.9% | -96.6%* | -10.6 | -5.1 | 2.8%
O=C(CSc1c(Cl)cccc1Cl)N1CCC(c2nc3ccccc3s2)CC1 | ? | -10.0% | i | -8.3 | -25.9 | 1.4%
COc1ccc(-n2ncc(Cl)c(Cl)c2=O)cc1 | -13.3% | -1.0%[15.4 µM] | i | -13.7 | -22.3 | 4.9%
CC(=O)c1cn(CC(=O)Nc2ccccc2C)c2ccccc12 | 6.3% | 5.2% | -111.3%* | 24.6 | -11.6 | 0.6%
OCC1(Cc2ccc(F)cc2F)CCCN(Cc2ccc(Cl)cc2)C1 (stereo unspecified) | 9.2% | -256.0% | i | -60.8* | 9.0 | -0.2%
